This is a sample that favours compounds with a hit; in the whole collection about 7% have one here.
rCAG RNA binder: binders of r(CAG) RNA repeats, primary screen, biochemical, fluorescence. inhibition, % at 3 µM. AID 651821, 2012. r(CAG) RNA repeat, TO-PRO-1 dye displacement fluorescence. 1.3% of 370,000 active;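 active = inhibition above the plate cutoff, the mean of all test compounds on that plate plus 3 SD, cut at about 35% in these data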;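 note: 0% = DMSO alone and 100% = 100 µM mitoxantrone as full dye displacement; higher means more dye released from RNA so lower well fluorescence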
NR3A LBD binder: binders of NR3A ligand-binding domain, primary screen, biophysical, differential scanning fluorimetry, uHTS; Glutamate receptor ionotropic, NMDA 3A (GRIN3A) ligand-binding domain; Tm shift relative to glycine control, % at 25 µM; 2.5% of 340,000 active; NR3A LBD differential scanning fluorimetry, Tm shift; 0% = protein alone, 100% = glycine-bound protein;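 active = melting temperature shift of at least 10% of the positive control shift, at one fixed dose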
ADAM10 inh: human ADAM10 inhibitors, primary screen, biochemical, QFRET, HTS; AID 720582, 2013; Disintegrin and metalloproteinase domain-containing protein 10 (Homo sapiens), O14672; inhibition, % at 7 µM; 0.62% of 370,000 active; recombinant ADAM10, EDANS/DABCYL FRET peptide cleavage, 3 h;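 active = inhibition above a per-campaign cutoff equal to the mean of compounds falling between control-based bounds plus 3 SD, cut at about 20% in these data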;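 note: 0% = DMSO wells while the 100% control is not disclosed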
AHR act: AHR activators, primary screen, cell-based, luminescence, luciferase reporter, human; activation, % at 5 µM; AHR-responsive luciferase reporter cells; 2.5% of 320,000 active; Aryl hydrocarbon receptor (Homo sapiens), P35869; AID 2796, 2010; in the data active = activation above about 47%;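 note: 0% = vehicle wells and 100% = reference agonist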
KLK7 zymogen act: proKLK7 zymogen activators, primary screen, biochemical, fluorescence intensity | Kallikrein-7 (Homo sapiens), P49862 | purified proKLK7, EDANS-DABCYL substrate fluorescence; 100% is mature enzyme control, 0% vehicle | activation, % at 7 µM | 0.9% of 370,000 active | AID 652039, 2013;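 active = activation above the mean of all tested compounds plus 3 SD, computed per campaign excluding outliers beyond control limits, cut at about 13% in these data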
ADAM17 inh: ADAM17 inhibitors, primary screen, biochemical, QFRET. Disintegrin and metalloproteinase domain-containing protein 17 (Homo sapiens), P78536. recombinant ADAM17, EDANS/DABCYL FRET peptide cleavage. inhibition, % at 6.95 µM. 0.83% of 370,000 active. AID 720648, 2013;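 active = inhibition above the mean of compounds lying between control limits plus 3 SD, set per campaign, cut at about 8.5% in these data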;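 note: 0% = DMSO-only wells as the low control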
Numbers without * were called inactive; x = no result given.

SMILES	rCAG RNA binder	NR3A LBD binder	ADAM10 inh	AHR act	KLK7 zymogen act	ADAM17 inh
CC(C)Cn1c(N)c(C(=O)COC(=O)c2c(O)c(Cl)cc(Cl)c2Cl)c(=O)n(C)c1=O	15	11*	-13	-1	1	0
NC(=O)c1oc2ccccc2c1NC(=O)c1ccccc1	3	-48	7	69*	0	0
COc1ccc(NC(=O)C(OC(=O)CNC(=O)c2ccccc2)c2ccccc2)cc1F (stereo not drawn)	x	x	3	x	x	2
COc1ccc(C(CC(=O)c2ccc(O)cc2)S(=O)(=O)c2ccc(C)cc2)cc1 (stereo not drawn)	6	5	-96	1	46*	-31
CCCN1CCN(C(=O)c2ccc3[nH]c(C)c(C)c3c2)CC1	1	x	-26	x	-1	-3
Nc1c(C(=O)N/N=C/c2ccc(F)cc2)oc2nc(-c3ccccc3)cc(-c3ccco3)c12	10	2	-38	57*	-1	-17
COc1ccc(NC(=O)c2cc(-c3ccco3)nc3ccccc23)cn1	31	-3	-232	71*	-4	-70
O=C1/C(=C/c2c[nH]c3ccccc23)CCC/C1=C\c1c[nH]c2ccccc12	25	10	-15	65*	-1	-5
CCN(CC)c1nc2ccccc2c(N)c1-c1ccccc1	2	0	-21	55*	1	-6
CCCOc1ccccc1NC(=O)CC1Nc2ccccc2NC1=O (stereo not drawn)	15	-1	-12	49*	0	-7
CCC1N=C(SC)NC(C)=C1C(=O)c1ccccc1 (stereo not drawn)	1	-2	-4	5	-1	0
O=c1ccc2cc(S(=O)(=O)N3CCN(c4ccccc4F)CC3)ccc2o1	0	-2	-7	0	0	-2
CC1CCC(NC(=O)CCS(=O)(=O)c2ccc3c(c2)CCN3C(=O)C2CC2)CC1 (stereo not drawn)	-7	-1	-2	0	0	-1
O=c1c2ccccc2[nH]n1[C@@H](Cc1ccccc1)Cn1cc(-c2ccc(-c3ccccc3)cc2)nn1	19	x	13	x	0	7
O=C(N/N=C/c1ccc[nH]1)c1c[nH]c2ccccc12	0	32*	-12	x	0	-7
O=C(N/N=C/c1ccccc1)c1ccc2c(c1)OCO2	-3	1	-2	70*	0	-3
COc1ccc(C2=NN(C(=O)CSc3nc4ncc(Cl)cc4[nH]3)C(c3ccco3)C2)cc1 (stereo not drawn)	13	-4	-5	47*	0	-2
CCOC(=O)[C@]12CCCC3=C1N(CCC3)C(=O)[C@@H](CC(=O)N1CCOCC1)C2	3	x	-4	x	0	-3
COc1ccccc1N(CC(=O)N1CCCC1)S(=O)(=O)c1cc([N+](=O)[O-])ccc1Cl	2	2	-2	1	1	1
OCC[C@@H]1C[C@H](O)[C@@H](O)[C@@]2(CCCCO2)O1	1	1	0	-7	0	1
CCc1nc(SCC(=O)c2ccc3c(c2)OCCO3)c2ccccc2n1	3	-11	1	3	-1	1
O=C(NC(=S)Nc1ccc(Cc2ccncc2)cc1)c1ccccc1Cl	0	-1	2	-1	0	2
Cn1c(=O)c(C(=O)c2ccccc2)c(O)c2ccccc21	2	1	5	10	0	-1
C/C(=N/NC(=O)c1ccc(Br)o1)c1cccc(NC(=O)c2ccc(C)o2)c1	0	-9	-10	51*	0	-3
Brc1ccccc1Cn1nnc(-c2ccc(N3CCOCC3)cc2)n1	1	x	1	x	0	1
SMILES	rCAG RNA binder	NR3A LBD binder	ADAM10 inh	AHR act	KLK7 zymogen act	ADAM17 inh
COc1ccc(NC(=O)Cn2nnc(-c3ccccc3NC(=O)c3cccs3)n2)cc1	9	10*	-6	-1	0	1
COC(=O)c1cccc(NC(=O)Nc2ccc(Cl)cc2)c1	6	35*	5	-9	-1	3
Cc1nc(C(=O)O)cc([N+](=O)[O-])c1C	2	x	5	x	0	2
O=C(Nc1cccc(S(=O)(=O)C(F)F)c1)c1ccc(S(=O)(=O)N2CCCC2)cc1	4	-4	9	4	0	-2
O=S1(=O)c2ccc(Br)cc2OC[C@@H](Cc2ccccc2)N1Cc1cn(CCC2OCCCO2)nn1	3	x	-1	x	1	-1
O=C(c1ccc(Cl)cc1)C1CCCN(Cc2cccn2-c2cccnc2)C1 (stereo not drawn)	-6	0	2	20	1	4
COc1cccc(C(=O)Nc2nnc(S(=O)(=O)Nc3cccc(C)c3)s2)c1	17	1	5	4	1	1
CN(C(=O)c1cccc(NC(=O)Cc2ccc(NC(=O)C3CCCN(S(=O)(=O)c4cccc([N+](=O)[O-])c4)C3)cc2)c1)C1CCCCC1 (stereo not drawn)	14	10*	19	x	0	6
COc1cccc(NC(=O)CN(C)C(=O)c2cc(-c3cccc(Br)c3)nc3ccccc23)c1	10	18*	1	3	-1	0
COc1ccc(NC(=O)Nc2nc3c(s2)CCCC3)cc1	29	22*	10	4	0	3
Nc1nc(O)c(Sc2ccccc2[N+](=O)[O-])c(=O)[nH]1	0	17*	7	1	0	-2
O=c1[nH]c(CS(=O)(=O)c2ccccc2)nc2ccccc12	-1	-3	-11	74*	0	-5
C(=N\N(Cc1ccccc1)c1ccccc1)/c1cccnc1	-1	-17	12	5	0	8
COc1cc(Cl)c(NS(=O)(=O)c2ccc(-c3ccc(=O)[nH]n3)o2)c(OC)c1	8	16*	3	10	1	0
Cc1onc(-c2ccccc2)c1C(=O)NCCc1ccc(S(N)(=O)=O)cc1	-1	-2	3	76*	0	0
OCc1c[nH]c2ccccc12	13	-1	-8	53*	0	-6
Cc1cccc2cc(/C=N/NC(=O)c3ccccc3O)c(Cl)nc12	6	29*	5	8	-1	0
COc1ccc2cc(/C=N/NC(=O)CN(c3ccccc3OC)S(=O)(=O)c3ccccc3)c(Cl)nc2c1	4	x	-35	x	-6	-16
CC(=O)Nc1ccc2nc(-c3cccnc3)[nH]c2c1	1	-11	-49	12	2	-16
COc1ccc(OC)c(CN2C(=O)CSCCC2(C)c2nnnn2C2CCCC2)c1 (stereo not drawn)	1	x	-4	x	0	-5
COc1cc(/C=C(/C#N)C(=O)Nc2ccccc2)ccc1OCc1ccc(C(=O)O)cc1	40*	0	2	0	0	-1

Bioassay records: PubChem, several laboratories
